Shown are actives, neighbours in structure and some others; about 3.5% of the full set was active somewhere.
FBW7 activator = FBW7 E3 ligase activators, primary screen, biochemical, AlphaScreen, human; F-box/WD repeat-containing protein 7 (Homo sapiens), Q969H0; AlphaScreen FBW7–phospho-cyclin E peptide binding, activator screen; normalized activity (activation), % at 26.1 µM; 650,000 compounds, 0.13% hits; in the data active = normalized activity above about 1.9%;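 also: purified mutant Fbw7 with reduced substrate affinity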
MITF primary = MITF inhibitors, primary screen, biochemical, AlphaScreen, human; Microphthalmia-associated transcription factor (Homo sapiens), O75030; AlphaScreen MITF homodimerization, bead proximity signal; inhibition, % at 2.6 µM; 650,000 compounds, 0.91% hits; AID 1259374, 2018; in the data active = inhibition above about 50%
GPR151 ag = activators of human GPR151, primary screen, cell-based, PathHunter beta-arrestin, luminescence; AID 1508602, 2020; 650,000 compounds, 1% hits; PathHunter beta-arrestin GPR151 cells; activation, % at 11.2 µM; in the data active = activation above about 4.9%
Target sequence (Q8TDV0 whole entry, looked up): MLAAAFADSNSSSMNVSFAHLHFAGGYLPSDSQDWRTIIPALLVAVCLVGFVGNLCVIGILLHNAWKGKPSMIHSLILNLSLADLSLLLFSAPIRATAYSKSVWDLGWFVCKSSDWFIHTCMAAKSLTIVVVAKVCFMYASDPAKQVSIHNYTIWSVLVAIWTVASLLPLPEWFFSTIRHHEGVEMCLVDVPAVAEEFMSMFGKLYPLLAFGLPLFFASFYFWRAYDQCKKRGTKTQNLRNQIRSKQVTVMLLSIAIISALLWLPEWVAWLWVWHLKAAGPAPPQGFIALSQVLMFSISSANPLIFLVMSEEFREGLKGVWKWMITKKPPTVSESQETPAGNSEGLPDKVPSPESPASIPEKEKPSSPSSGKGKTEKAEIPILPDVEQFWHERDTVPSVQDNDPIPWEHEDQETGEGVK
TEAD-YAP block = TEAD-YAP interaction inhibition, primary screen, TEAD-YAP interaction inhibitor project, luminescence, HEK-TIYL cells | 640,000 compounds, 1.4% hits | inhibition, % at 9.12 µM | TEAD-Gal4/YAP UAS-luciferase luminescence; in the data active = inhibition above about 32%
A number is an active result; i = inactive.

SMILES	FBW7 activator	MITF primary	GPR151 ag	TEAD-YAP block
c1ccc(-c2nc(NC3CC3)cc(-c3cccnc3)n2)cc1	i	i	i	i
COc1cccc(CN2CCC(N3CCCC(c4nc5ccccc5[nH]4)C3)CCC2=O)c1 (stereo not drawn)	i	i	i	i
CCCCc1nc(SCc2cccnc2)c2c(=O)n(C)c(=O)n(C)c2n1	i	i	i	i
CC(C)CNC(=O)COC(=O)c1ccc(O)cc1	i	i	i	i
Nc1ccc2oc(-c3cccc4c(Br)cccc34)nc2c1	i	i	i	65
COc1ccc2nc(NC(=O)c3sc4ccccc4c3Cl)sc2c1	i	i	i	i
CC(Sc1nnc(-c2ccc(C(C)(C)C)cc2)o1)C(=O)Nc1nccs1 (stereo not drawn)	i	i	i	52
O=C(N/N=C/c1ccc(O)cc1O)c1ccc(Br)cc1	i	i	i	42.2
CCOC(=O)c1ccc(N2C(=O)c3ccc(C(=O)OCC(=O)c4ccc(OC)cc4)cc3C2=O)cc1	i	i	i	i
CC(=O)c1ccc(N2CCN(S(=O)(=O)c3ccc4c(c3)CC(C)N4C(C)=O)CC2)cc1 (stereo not drawn)	i	i	i	41
CC(=O)Nc1ccc(Nc2nc(NCc3cccnc3)nc3c2ncn3C(C)C)cc1	i	i	i	i
CCOC(=O)C1=C(C)N=c2s/c(=C\c3cc(C)n(-c4ccc(C)cc4)c3C)c(=O)n2C1c1ccc(OC)c(OC)c1 (stereo not drawn)	i	i	i	i
Cc1noc(-c2ccc(NC(=O)c3cccnc3)cc2)n1	i	i	i	43
COC(=O)c1ccc2nc(-c3cccc(N)c3)cn2c1	i	i	i	78
CCOc1ccccc1N1CC(O)=C(c2nc3ccccc3[nH]2)C1=N	i	i	i	54.3
N/C(=N\OC(=O)c1ccc(I)cc1)c1ccccn1	i	i	i	81
CC(=O)Nc1ccc(Nc2nc(Nc3nccc4ccccc34)nc3c2ncn3C(C)C)cc1	i	i	i	45.2
O=C(Cc1ccccc1)Nc1cccc(-c2nnc(-c3cccc(NC(=O)Cc4ccccc4)c3)o2)c1	i	i	i	i
O=C(CCN1CCCCC1)N1N=C(c2ccc(Br)cc2)CC1c1ccc(Br)cc1 (stereo not drawn)	i	i	i	i
Cc1ccc(C)n1-c1ccccc1N	i	i	i	51.0
COc1ccc(OCCn2c(-c3ccc(Cl)cc3)nc3ccccc3c2=O)cc1	i	i	i	i
CC(=O)N(C1=C(N2CCOCC2)C(=O)c2ccccc2C1=O)c1ccc(F)c(F)c1	i	i	i	32
COc1cc(Nc2nc(NCCCN3CCCC3=O)c3ncn(-c4ccsc4)c3n2)cc(OC)c1OC	i	i	i	54
OCC1(Cc2ccccc2)CCN(Cc2ccc(Oc3ncccn3)cc2)CC1	i	i	i	i
COc1ccc2c(c1)OCC(c1nc3cc(-c4cn[nH]c4)c(F)cc3[nH]1)C2 (stereo not drawn)	i	i	i	84.2
SMILES	FBW7 activator	MITF primary	GPR151 ag	TEAD-YAP block
Cc1ccc(NC(=O)c2cccc(Br)c2)c(Br)c1	2.5	i	i	i
COCC(C)n1c(C)cc(C(=O)CSc2nc3ccccc3[nH]2)c1C (stereo not drawn)	i	i	i	40
O=C(Nc1nc(-c2ccc3ccccc3c2)cs1)c1cc([N+](=O)[O-])ccc1Cl	i	i	i	37
Nc1nc(CNS(=O)(=O)c2ccccc2)nn1S(=O)(=O)c1ccccc1	i	i	i	i
Cc1ccc(OCC(O)Cn2c(C3CC(=O)N(c4ccccc4F)C3)nc3ccccc32)cc1C (stereo not drawn)	i	i	i	32
COc1ccccc1NS(=O)(=O)c1ccc2oc(=O)ccc2c1	i	i	i	i
CCOc1ccc(C(Nc2cc(C)ccn2)c2ccc3ccc(C)nc3c2O)cc1OCC (stereo not drawn)	i	i	i	i
CC(=O)N1CCC2(CC1)CC(=O)c1cc(OCC(=O)O)ccc1O2	i	i	i	i
COc1ccc(Cl)cc1NC(=O)CCn1c(=O)sc2ccccc21	i	i	i	i
CCCCCOC(=O)C1=C(C)NC2=C(C(=O)CCC2)C1c1cc(OC)c(OC)cc1[N+](=O)[O-] (stereo not drawn)	i	i	i	i
O=C(N/N=C/c1cc(Br)cc([N+](=O)[O-])c1O)c1ccccc1[N+](=O)[O-]	i	i	i	i
